45 compounds from PubChem BioAssay (NCATS) can be followed below.

A short description of assay [1]: Primary qHTS for Huh7 cytotoxicity: counterscreen for inhibitors of MERS-S pseudotyped particle cell entry (AID 1479147).
Assay [2] in a line: Primary qHTS for inhibitors of MERS-S pseudo-typed particle cell entry (AID 1479149). Further: nearly all actives have a fitted effect of over 60% in size.
Assay [3] is described as follows: Primary qHTS for Vero E6 cytotoxicity: counterscreen for inhibitors of SARS-S pseudo-typed particle cell entry (AID 1479150). On the technique in general: Quantitative high-throughput screening tests each substance at several concentrations.
Assay [4] can be described thus: Confirmatory qHTS for activators (rescue) of SARS-CoV-2 Cytopathic Effect (CPE) (AID 1508606). Further: nearly all actives have a fitted effect of over 70% in size. Further: potency means the concentration at half of the fitted maximal effect.
A short description of assay [5]: Primary qHTS for inhibitors of La Crosse Virus (LACV) - induced cell death in SH-SY5Y cells (AID 1508616; active means well fitted inhibition curve with a large enough effect;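 further: top concentration of the series differs between compounds; higher means more rescue of cells from virus-induced death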). The gist of the method: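 Cytopathicity rescue screen: compounds pinned onto SH-SY5Y cells, which are then infected with LACV (MOI 0.01) and held 6 days at 37C. Percent activity is scaled between infected DMSO control and uninfected DMSO control.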
Assay [6] can be described thus: Confirmatory qHTS for VERO E6 Cytotoxicity Assay: Counterscreen for SARS-CoV-2 CPE Assay (AID 1508605). Further: series mostly up to about 20 µM; nearly all actives have a fitted effect of over 60% in size.

Molecules are shown by their SMILES. Results filed as inconclusive are left out. Active and inactive are the calls of the source. Unless noted, the call rests on the fitted dose curve.

On to `CN1CCC(=C2c3ccccc3CC(=O)c3sccc32)CC1`, for which the Potency entry in assay [1], in assay [2] and in assay [3] was “inactive” in each case.
With `O=C(NC1CCN(CCc2c[nH]c3ccccc23)CC1)c1ccccc1`, the Potency result in assay [1], in assay [2] and in assay [3] was “inactive” throughout.
As for `C[C@@H]1CCC[C@H](C)N1CCCC(O)(c1ccccc1)c1ccccn1` (some centres not stated), the Potency entry in assay [1], in assay [2] and in assay [3] was “inactive” in each case.
For `CC[N+](CC)(CC(=O)Nc1c(C)cccc1C)Cc1ccccc1`, the Potency entry in assay [1], in assay [2] and in assay [3] was “inactive” in each case.
For `CN1CCN(c2cc3c(cc2F)c(=O)c(C(=O)O)cn3-c2ccc(F)cc2)CC1`, the Potency entry in assay [1], in assay [2] and in assay [3] was “inactive” each time.
As for `CC(=O)[C@@]1(O)CC[C@H]2[C@@H]3C[C@H](C)C4=CC(=O)CC[C@]4(C)[C@H]3CC[C@@]21C`, the Potency result in assay [1], in assay [2] and in assay [3] was “inactive” each time.
In the case of `C=CCOc1cc(Cl)ccc1C(=O)NCCN(CC)CC`, the Potency entry in assay [1], in assay [2] and in assay [3] was “inactive” in each case.
Take `COC(=O)C1=C(C)NC(C)=C(C(=O)OC)C1c1ccccc1[N+](=O)[O-]`: the Potency entry in assay [1], in assay [2] and in assay [3] was “inactive” each time.
With `CN1CCN(C2=Nc3ccccc3Sc3ccc(Cl)cc32)CC1`, the Potency entry in assay [1], in assay [2] and in assay [3] was “inactive” throughout.
Turning to `CCc1ccc(C(=O)C(C)CN2CCCCC2)cc1` (configuration not stated), the Potency entry in assay [1], in assay [2] and in assay [3] was “inactive” in each case.
As to `CN(C)CCN1C(=O)c2ccccc2N(C)c2ccccc21`, the Potency entry in assay [1], in assay [2] and in assay [3] was “inactive” throughout.
In the case of `O=C(OCc1ccccc1)c1ccc(O)cc1`, the Potency entry in assay [1], in assay [2] and in assay [3] was “inactive” in each case.
In the case of `C/C=C(/C(=C/C)c1ccc(O)cc1)c1ccc(O)cc1`, the Potency entry in assay [1], in assay [2] and in assay [3] was “inactive” throughout.
Take `Cc1cc(C(C)(C)C)cc(C)c1CC1=NCCN1`: the Potency entry in assay [1], in assay [2] and in assay [3] was “inactive” each time.
With `C[N+]1(C)CCC(=C(c2ccccc2)c2ccccc2)CC1`, the Potency entry in assay [1], in assay [2] and in assay [3] was “inactive” in each case.
In the case of `Cc1ncc(COP(=O)(O)O)c(C=O)c1O`, the Potency result in assay [1], in assay [2] and in assay [3] was “inactive” in each case.
In the case of `CN(C)CCCOC1(Cc2ccccc2)CCCCCC1`, the Potency result in assay [1], in assay [2] and in assay [3] was “inactive” throughout.
With `CN(C)[C@@H](CCOc1cccc2ccccc12)c1ccccc1`, in assay [4], the Potency is 10 µM (active).
Same read-out and setting: with `CN1CCC(=C2c3ccccc3CCc3sccc32)CC1` the figure was 11.2 µM (active).
Turning to `C#C[C@]1(O)CC[C@H]2[C@@H]3CCC4=CC(=O)CCC4=C3C=C[C@@]21CC`, in assay [5], the compound was called inactive.
With `CC/C(=C(/CC)c1ccc(O)cc1)c1ccc(O)cc1`, the Potency result in assay [1] and in assay [3] was “inactive” each time.
On to `CCN(CC)CCOC(=O)C1(c2ccccc2)CCCC1`, for which the Potency entry in assay [1] and in assay [3] was “inactive” throughout.
With `CN1[C@@H]2CC[C@H]1CC(OC(=O)c1c[nH]c3ccccc13)C2` (some centres not stated), the Potency result in assay [1] and in assay [3] was “inactive” throughout.
Consider `C=C1C(=C/C=C2\CCC[C@]3(C)[C@@H]([C@H](C)/C=C/[C@@H](O)C4CC4)CC[C@@H]23)C[C@@H](O)C[C@@H]1O`, for which the Potency entry in assay [1] and in assay [3] was “inactive” in each case.
For `COc1ccc2c(c1)C(=O)N(CCc1ccc(S(=O)(=O)NC(=O)NC3CCCCC3)cc1)C(=O)C2(C)C`, the Potency result in assay [1] and in assay [3] was “inactive” each time.
As for `O=C(NCC1CN(c2ccc(N3CCOCC3=O)cc2)C(=O)O1)c1ccc(Cl)s1` (configuration not stated), the Potency result in assay [1] and in assay [3] was “inactive” in each case.
Turning to `CN(C)CCOc1ccccc1Cc1ccccc1`, the Potency result in assay [1] and in assay [3] was “inactive” throughout.
Take `C[C@@H](CN(C)C)CN1c2ccccc2Sc2ccccc21`: the Potency entry in assay [1], in assay [3] and in assay [6] was “inactive” in each case.
Regarding `CC(=O)c1ccc2c(c1)N(CCCN1CCC(CCO)CC1)c1ccccc1S2`, the Potency result in assay [1], in assay [3] and in assay [6] was “inactive” each time. The Potency in assay [4] was 11.2 µM (active).
With `CN(C)CCCN1c2ccccc2Sc2ccccc21`, the Potency entry in assay [1], in assay [3] and in assay [6] was “inactive” throughout.
Take `Clc1ccc(C(Cn2ccnc2)OCc2c(Cl)cccc2Cl)c(Cl)c1` (configuration not stated): the Potency result in assay [1] and in assay [3] was “inactive” in each case.
Consider `CC(=O)c1ccc2c(c1)N(CCCN(C)C)c1ccccc1S2`, for which the Potency result in assay [1] and in assay [3] was “inactive” in each case.
Regarding `CCCCCOc1ccccc1/C(=C\SC)n1ccnc1`, the Potency result in assay [1] and in assay [3] was “inactive” in each case.
Consider `CC(=O)O[C@]1(C(C)=O)CC[C@H]2[C@@H]3C=C(Cl)C4=CC(=O)CC[C@]4(C)[C@H]3CC[C@@]21C`, for which the Potency result in assay [1] and in assay [3] was “inactive” each time.
As for `CC(C)C[C@@H]1[C@H](c2ccccc2)OC(=O)N1CCCN1CCCCCC1`, the Potency result in assay [1] and in assay [3] was “inactive” throughout.
Regarding `O=C(Nc1ccc(Cl)cc1)Nc1ccc(Cl)c(C(F)(F)F)c1`, the Potency result in assay [1] and in assay [3] was “inactive” each time.
As to `CC(C)(C)c1ccc(C(=O)CCCN2CCC(OC(c3ccccc3)c3ccccc3)CC2)cc1`, the Potency entry in assay [1] and in assay [3] was “inactive” in each case.
For the compound `O=C(Nc1ccccc1)OCC(CN1CCCCC1)OC(=O)Nc1ccccc1` (configuration not stated), the Potency result in assay [1] and in assay [3] was “inactive” in each case.
As to `Clc1ccc2c(c1)CCc1cccnc1C2=C1CCNCC1`, the Potency result in assay [1], in assay [3] and in assay [6] was “inactive” each time.
With `O=C(CCCN1CCN(c2ccc(F)cc2)CC1)NC1c2ccccc2CSc2ccccc21` (configuration not stated), the Potency entry in assay [1], in assay [3], in assay [6] and in assay [4] was “inactive” throughout.
As for `COc1ccccc1N1CCN(CC(O)COc2cccc3ccccc23)CC1` (configuration not stated), the Potency result in assay [1] and in assay [3] was “inactive” each time.
On to `COc1cc(N)c(Cl)cc1C(=O)NC1CCN(Cc2ccccc2)CC1`, for which the Potency result in assay [1] and in assay [3] was “inactive” throughout.
As to `CN(C)CCCOc1nn(Cc2ccccc2)c2ccccc12`, the Potency entry in assay [1] and in assay [3] was “inactive” in each case.
`CCN(CC)CCOCCOC(=O)C1(c2ccccc2)CCCC1`: the Potency result in assay [1] and in assay [3] was “inactive” throughout.
Take `CO[C@@H]1[C@@H](O[C@@H]2O[C@H](C)[C@@H](O[C@H]3C[C@@](C)(O)[C@@H](O)[C@H](C)O3)[C@H](N(C)C)[C@H]2O)[C@@H](CC=O)C[C@@H](C)[C@@H](O[C@@H]2CC[C@H](N(C)C)[C@@H](C)O2)/C=C/C=C/C[C@@H](C)OC(=O)C[C@H]1OC(C)=O`: the Potency result in assay [1], in assay [3] and in assay [6] was “inactive” in each case.
